In PubChem BioAssay (NCI):
The panel holds about 83,000 compounds, 20% with a hit somewhere; the sample as a whole holds those more often.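 Treatment: one concentration, 48 hours, 96-well format. Scoring: percent growth, with anything below 10 considered active.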 Values without a mark were called inactive. Activity calls are given as the source filed them.

Legend:
Test in all cases: NCI-60 one-dose screen, 48 h (100 = growth as untreated, 0 = no growth, -100 = all killed)
Details in all cases: 10 µM unless noted
HCT-15 colon = test system: HCT-15 colon
HT29 colon = test system: HT29 colon
SNB-75 CNS = test system: SNB-75 CNS
SNB-19 CNS = test system: SNB-19 CNS
U251 CNS = test system: U251 CNS
PC-3 prostate = test system: PC-3 prostate
SK-MEL-5 melanoma = test system: SK-MEL-5 melanoma
UACC-62 melanoma = test system: UACC-62 melanoma
LOX IMVI melanoma = test system: LOX IMVI melanoma
SK-MEL-28 melanoma = test system: SK-MEL-28 melanoma
SK-MEL-2 melanoma = test system: SK-MEL-2 melanoma
SN12C renal = test system: SN12C renal
UO-31 renal = test system: UO-31 renal
TK-10 renal = test system: TK-10 renal
ACHN renal = test system: ACHN renal
CAKI-1 renal = test system: CAKI-1 renal
CCRF-CEM leukemia = test system: CCRF-CEM leukemia
MOLT-4 leukemia = test system: MOLT-4 leukemia
A498 renal = test system: A498 renal

Compound | growth (HCT-15 colon) | growth (HT29 colon) | growth (SNB-75 CNS) | growth (SNB-19 CNS) [%] | growth (U251 CNS) | growth (PC-3 prostate) | growth (SK-MEL-5 melanoma) | growth (UACC-62 melanoma) | growth (LOX IMVI melanoma) | growth (SK-MEL-28 melanoma) [%] | growth (SK-MEL-2 melanoma) | growth (SN12C renal) | growth (UO-31 renal) | growth (TK-10 renal) | growth (ACHN renal) | growth (CAKI-1 renal) | growth (CCRF-CEM leukemia) | growth (MOLT-4 leukemia) [%] | growth (A498 renal)
COc1ccc(-c2cn[nH]c2-c2cc(OC)c3c(c2)OCCO3)cc1 | 20.7% | 1.7% (active) | -5.75% (active) | 60.4 | 16.4% | 28.4% | 25.4% | 37.6% | 30.2% | 49.3 | 9.5% (active) | 29.6% | 50.4% | 57.8% | 38% | 56.9% | 17.4% | 12 | –
COc1cc(OC)c(C(=O)/C=C/c2ccc(C#N)cc2)c(OC)c1 | 9.66% (active) | 3.67% (active) | 14.1% | 16.7 | 12.6% | 37.4% | 8.04% (active) | 26.5% | 6.31% (active) | 39.2 | -11% (active) | 19.6% | 32.4% | 19.1% | 17.5% | 18.5% | 7.44% (active) | 14.3 | –
Cc1nc(Nc2cccnc2)sc1C(=O)/C=C/c1ccc(Cl)cc1 | 15% | 6.4% (active) | -1.63% (active) | 14.2 | 3.86% (active) | 29.4% | 73.1% | 36.1% | 0.346% (active) | 77.8 | 82.6% | 7.95% (active) | 25.3% | 8.61% (active) | 40.1% | 47.1% | 1.72% (active) | 53 | –
Cc1ccc2c(c1)C(=O)C(c1c(-c3[nH]c(=O)c4ccc(C)cc4c3O)c(O)c3ccccc3c1O)=NC2=O | 13.7% | 21.7% | 14.4% | 26.3 | -16.2% (active) | 2.45% (active) | 25.8% | 29.5% | 12.1% | 34.9 | 11.8% | -4.86% (active) | -11% (active) | 46.9% | 6.58% (active) | -2.66% (active) | 16.6% | – | –
COc1cccc(-c2nc3sccn3c2-c2ccnc(NCCCNS(=O)(=O)c3ccccc3)n2)c1 | 29.7% | 29.4% | 92.6% | 95.5 | 71% | 61.6% | 9.71% (active) | 14.2% | 28.9% | 43.4 | 58.1% | 55% | 29.5% | 82% | 40.2% | 52.5% | 30% | 29.4 | –
COc1cccc(-c2nc3sccn3c2-c2ccnc(NCCCNS(=O)(=O)c3ccc(F)cc3)n2)c1 | 18.1% | 26.7% | 66.8% | 78.4 | 49.6% | 47.7% | 7.26% (active) | 6.83% (active) | 14.4% | 38.1 | 40.8% | 36.8% | 12.5% | 66.2% | 21.8% | 30.9% | 24.6% | 23.2 | –
COc1cc(OC)c(C(=O)/C=C/c2cccc(C#N)c2)c(OC)c1 | 3.28% (active) | 8.61% (active) | 17.3% | 14.8 | 8.67% (active) | 32.1% | 7.71% (active) | 10.9% | -6.01% (active) | 34.4 | -34.8% (active) | 15.6% | 12.4% | 24.8% | -33.9% (active) | 15.9% | 2.65% (active) | 11.7 | –
CN(C)c1ccc(C2CC(c3ccccc3)=NN2/C=C2\SC(=O)NC2=O)cc1 (stereo not drawn) | 85.9% | 108% | 83.6% | 87.6 | 103% | 91.3% | 78.8% | 90.7% | 74.3% | 91.1 | 113% | 87.3% | 78.9% | 94.4% | 81.5% | 95% | 113% | 59.7 | –
O=C(CCl)NCCNc1nccc(Nc2ccc(S(=O)(=O)Nc3ccccn3)cc2)n1 | 4.99% (active) | 4.37% (active) | 32.5% | 17.4 | -68.1% (active) | 36.3% | -41.6% (active) | 5.42% (active) | -64.1% (active) | 38 | 32.8% | 13.5% | 47.4% | 50% | 25.6% | 10.3% | 12.3% | 23.8 | –
CN(C)c1ccc(/C=C\N=Nc2ccc(Br)cc2)cc1 | 36.2% | 52.9% | 82% | 96.2 | 68.4% | 52.3% | 76.5% | 17.2% | 13.2% | 83.9 | 72% | 65.8% | 32.6% | 68.5% | 60.4% | 51.5% | 29.7% | – | –
COc1cc(OC)c(C(=O)/C=C/c2ccc(C(F)(F)F)cc2)c(OC)c1 | 29.4% | 26.9% | 30% | 57.5 | 46.2% | 54.5% | 62.2% | 48.2% | 32.4% | 67.4 | 45.4% | 41.2% | 56.4% | 84.6% | 60% | 79.3% | 25.9% | 24 | –
C=C1C(=O)O[C@H]2[C@H](O)[C@@H](C)CCC/C(C)=C/CC[C@@]3(C)O[C@@H]3C[C@@H]12 | 96.3% | 99.6% | 75.7% | 88 | 97.3% | 46.5% | 91.5% | 89% | 92% | 95.1 | 90.4% | 91.2% | 77.4% | 81% | 96% | 74.8% | 79.5% | 78.6 | –
CC(C)(C)c1ccc(S(=O)(=O)Oc2ccc3c4c(c(=O)oc3c2)CCCCC4)cc1 | 30.5% | 15.8% | 39.1% | 82 | 54.3% | 32.9% | -3.23% (active) | 30.3% | 43.2% | 39.4 | 45% | 63.3% | 43.4% | 87.1% | 30.3% | – | 58.6% | 54.7 | -0.52% (active)
COc1cc2c3c(c(=O)oc2cc1OS(=O)(=O)c1ccc(C(F)(F)F)cc1)CCCCC3 | 79.2% | 78.8% | 8.09% (active) | 76.7 | 82.1% | 68.1% | 69.5% | 68.1% | 93.5% | 76.3 | 90.5% | 89.7% | 92.6% | 122% | 72.5% | – | 90.2% | 95.9 | 86.3%
COc1ccc(C(=O)/C=C/c2cc(C(=O)c3cc(OC)c(OC)c(OC)c3)ccc2OC)cc1 | 29.2% | 27.7% | 66.7% | 53.6 | 52.4% | 44.5% | 54.4% | 33.1% | 27.4% | 35.1 | 60.8% | 68.8% | 53.7% | 107% | 41% | – | 5.61% (active) | 10.5 | 93.1%
COc1cc(NCCCN=C(N)NC(N)=NC(C)C)c2ncccc2c1 | 89.8% | 58.9% | 75.3% | 77.7 | 70.8% | 45% | 27% | 90.1% | 80.8% | 84.4 | 16.2% | 38.1% | 69.1% | 107% | 94% | 94.7% | – | 57.7 | –
O=C(CN1CCOCC1)Nc1ccc(-c2nc3ccccc3s2)cc1 | 93.7% | 103% | 100% | 101 | 89.5% | 93% | 92.7% | 100% | 99.9% | 102 | 115% | 101% | 95% | 112% | 104% | 99.7% | 95.5% | 99.4 | –
